High-throughput results from PubChem BioAssay.
IEC-6 tox-1: kills IEC-6 intestinal cells in KLF5 counter-screen; IEC-6 cytotoxicity, luminescence viability; inhibition, % at 5 µM; hit rate 0.78% among 290,000
KLF5 inhibitor: inhibitors of KLF5 expression; inhibition, % at 5 µM; DLD-1 KLF5 promoter-luciferase reporter, luminescence; hit rate 0.23% among 290,000; AID 1700;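 active = inhibition above a per-plate limit of that plate's mean compound inhibition plus 3 SD, cut at about 60% in these data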;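 also: higher means less KLF5 promoter-driven luciferase light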
BaF3 parental: parental Ba/F3 viability inhibition as JAK2V617F counter-screen; CellTiter-Glo ATP luminescence; inhibition, % at 5.6 µM; hit rate 1.1% among 220,000;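 active = inhibition above a per-campaign cutoff, the mean inhibition of all tested compounds plus 3 SD, cut at about 27% in these data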
APP 5UTR inh: APP translation inhibition | SH-SY5Y APP 5'UTR-luciferase reporter, luminescence | hit rate 0.82% among 190,000 | inhibition, % at 2 µM | AID 1285;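 active = inhibition above a set limit, derived from the sample mean plus 3 SD, cut at about 45% in these data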
Ba/F3 V617F tox: lowers viability of Ba/F3 cells expressing EpoR and JAK2V617F; ATP luminescence; inhibition, % at 5.6 µM; hit rate 1.1% among 220,000; AID 1446;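 active = inhibition above the campaign mean plus 3 SD over all tested compounds, cut at about 24% in these data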;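 also: cytokine-independent growth of Ba/F3 cells driven by EpoR plus mutant JAK2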
aSyn 5UTR inh: 5' untranslated region of α-synuclein, MLPCN primary screen. AID 1813. inhibition, % (tested at 7.5 µM). hit rate 0.82% among 300,000. alpha-synuclein 5'UTR reporter, inhibitor activity; in the data active = inhibition above about 60%;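 also: H4 neuroglioblastoma cells stably carrying SNCA 5'UTR luciferase fusion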
KLF5 confirm: KLF5 inhibition, confirmation assay; hit rate 79% among 610; DLD-1 KLF5 promoter firefly luciferase reporter, luminescence; AID 1834; inhibition, % at 4 µM; shares compounds with KLF5 inhibitor;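 active = inhibition above a set limit taken from the earlier primary screen, cut at about 63% in these data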
IEC-6 tox-2: counter-screen for KLF5 inhibitors: cytotoxicity in rat IEC-6 cells; shares compounds with KLF5 inhibitor; IEC-6 rat intestinal cells, viability luminescence; inhibition, % at 4 µM; hit rate 56% among 610; AID 1905; in the data active = inhibition above about 23%;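 also: cells exposed to compounds for 48 hours before viability read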
IEC-6 cytotox cf: confirmation of cytotoxic compounds in rat IEC-6 intestinal epithelial cells; shares compounds with IEC-6 tox-1; IEC-6 rat intestinal epithelial viability, luminescence; inhibition, % at 5 µM; hit rate 63% among 1,900
Large screens that a line does not name were inactive (follow-up assays come after a bar, where shown); ! = a repeat was not active. Sampled rows, rich in hits. Any-hit rate of the full collection: about 2.1%. Rule as the data show it, unless noted: active = inhibition above about 22%; inactive = the rest.

Cc1cc(N2CCNCC2)nc2ccccc12	none (no result: BaF3 parental, APP 5UTR inh, Ba/F3 V617F tox)
CNc1cc(Cl)c2nonc2c1[N+](=O)[O-]	IEC-6 tox-1 93, BaF3 parental 79, APP 5UTR inh 84, Ba/F3 V617F tox 50 | IEC-6 cytotox cf 37
O=C(O)c1cccc2nc3ccccc3nc12	IEC-6 tox-1 40 | IEC-6 cytotox cf inactive
COC(=O)C(O)(c1ccc(N(C)C)cc1)C(F)(F)F (stereo not drawn)	none
C=CC(C)C(C(=O)c1ccccc1)N(C)C (stereo not drawn)	BaF3 parental 31, Ba/F3 V617F tox 27 (no result: aSyn 5UTR inh)
CN(C)c1ccc(C(=O)c2ccc(N(C)C)cc2)cc1	IEC-6 tox-1 33 (no result: APP 5UTR inh) | IEC-6 cytotox cf 50
CN(C)C(Cc1ccccc1)C(=O)c1ccccc1 (stereo not drawn)	BaF3 parental 34
O=C1C(=O)c2ccccc2-c2ccccc21	IEC-6 tox-1 103, KLF5 inhibitor 106, BaF3 parental 102, APP 5UTR inh 58, Ba/F3 V617F tox 100, aSyn 5UTR inh 119 | KLF5 confirm 114 | IEC-6 tox-2 101
C=C1[C@@H](C)[C@H]2[C@H](Cc3ccccc3)NC(=O)[C@]23OC(=O)/C=C/[C@H](O)CCC[C@@H](C)C/C=C/[C@H]3[C@@H]1O	IEC-6 tox-1 87, BaF3 parental 48, APP 5UTR inh 54, Ba/F3 V617F tox 44, aSyn 5UTR inh 109 | IEC-6 cytotox cf 85
COC(=O)c1ccc(NC(=O)CSc2nc3ccc(N4C(=O)C5C6C=CC(C6)C5C4=O)cc3s2)cc1 (stereo not drawn)	none
Cc1ccccc1-[n+]1c(-c2ccccc2)cc(-c2ccccc2)cc1-c1ccccc1	none (no result: IEC-6 tox-1, KLF5 inhibitor, BaF3 parental, APP 5UTR inh, Ba/F3 V617F tox)
CC(=O)O[C@@]12CO[C@@H]1C[C@H](O)[C@@]1(C)C(=O)[C@H](O)C3=C(C)[C@@H](OC(=O)[C@H](O)[C@@H](NC(=O)c4ccccc4)c4ccccc4)C[C@@](O)([C@@H](OC(=O)c4ccccc4)C12)C3(C)C (stereo partly drawn)	IEC-6 tox-1 92, aSyn 5UTR inh 114 (no result: BaF3 parental, APP 5UTR inh, Ba/F3 V617F tox) | IEC-6 cytotox cf 71
COC(=O)c1ccccc1-n1c(C)nc2ccccc2c1=O	none (no result: aSyn 5UTR inh)
CC[n+]1c(SC)ccc2cc(OC)ccc21	BaF3 parental 84, Ba/F3 V617F tox 85
CCCN(CC1CC1)CC(O)c1ccccc1 (stereo not drawn)	none (no result: BaF3 parental, APP 5UTR inh, Ba/F3 V617F tox)
CN1/C(=C\C=C\C2=[N+](C)c3ccc4ccccc4c3C2(C)C)C(C)(C)c2ccccc21	IEC-6 tox-1 74, KLF5 inhibitor 71, BaF3 parental 95, APP 5UTR inh 95, Ba/F3 V617F tox 99 (no result: aSyn 5UTR inh) | KLF5 confirm 116 | IEC-6 tox-2 77 | IEC-6 cytotox cf 80
COc1ccc(-c2nc3ccccc3c(=O)n2-c2ccc(OC)cc2)cc1	none
CC(=O)O[C@H]1C(=O)[C@@]2(C)C([C@H](OC(=O)c3ccccc3)[C@]3(O)C[C@H](OC(=O)[C@H](O)[C@@H](NC(=O)Cc4ccccc4)c4ccccc4)C(C)=C1C3(C)C)[C@]1(OC(C)=O)CO[C@@H]1C[C@@H]2O (stereo partly drawn)	IEC-6 tox-1 91, aSyn 5UTR inh 93 (no result: BaF3 parental, APP 5UTR inh, Ba/F3 V617F tox) | IEC-6 cytotox cf 86
CC1CCN(CCc2nc3ccccc3[nH]2)CC1	none (no result: BaF3 parental, APP 5UTR inh, Ba/F3 V617F tox)
Cc1cc(=O)oc2c(C)c(OCC(=O)N3CCC(C(=O)O)(c4ccccc4)CC3)ccc12	none (no result: BaF3 parental, APP 5UTR inh, Ba/F3 V617F tox)
COc1cc2c(cc1/C=C/[N+](=O)[O-])OCO2	IEC-6 tox-1 42 | IEC-6 cytotox cf inactive
O=C(Nc1ccc(OC(=O)N2CCCCC2)cc1)N1CCOCC1	KLF5 inhibitor 68, APP 5UTR inh 52, aSyn 5UTR inh 89 | KLF5 confirm inactive | IEC-6 tox-2 inactive
CN1CC=C(/C=C/c2ccc(-c3ccccc3)cc2)CC1	none (no result: BaF3 parental, APP 5UTR inh, Ba/F3 V617F tox)
CN(C)c1ccc(/C=C/[N+](=O)[O-])cc1	none
c1cncc(C2CCCCN2)c1 (stereo not drawn)	none (no result: APP 5UTR inh)
CN(C)C1C(=O)C(C(N)=O)=C(O)C2(O)C(=O)C3=C(O)c4c(O)cccc4C(C)(O)C3C(O)C12 (stereo not drawn)	none (no result: BaF3 parental, APP 5UTR inh, Ba/F3 V617F tox)
